The values that follow come from paper PMC6602471.

The target of this assay is RUNX1 (Homo sapiens, UniProt Q01196 1-453). Briefly: custom PBM; custom protein-binding microarray; buffer, salt, pH and temperature not stated; high values mean tight binding. The note with it: dsDNA, one strand shown.
Sequence of RUNX1 (Q01196 whole entry): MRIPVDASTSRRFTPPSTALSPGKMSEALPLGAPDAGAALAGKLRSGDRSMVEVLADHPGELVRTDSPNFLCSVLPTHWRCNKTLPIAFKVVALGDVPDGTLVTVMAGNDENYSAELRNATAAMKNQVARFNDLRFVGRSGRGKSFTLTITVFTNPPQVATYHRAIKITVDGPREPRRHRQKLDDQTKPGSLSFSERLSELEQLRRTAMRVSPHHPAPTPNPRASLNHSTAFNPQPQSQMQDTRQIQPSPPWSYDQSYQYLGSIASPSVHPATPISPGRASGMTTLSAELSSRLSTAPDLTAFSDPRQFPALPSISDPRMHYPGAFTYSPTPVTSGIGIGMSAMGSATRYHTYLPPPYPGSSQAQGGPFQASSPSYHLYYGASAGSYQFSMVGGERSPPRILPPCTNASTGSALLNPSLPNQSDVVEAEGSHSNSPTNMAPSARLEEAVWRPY
As to “GCATACGGCTGACGTGAGCCACATACGCACACATACACATACACACATACACATACGCAC”, the binding signal was 10.9 log fluorescence intensity.
As for “CGCGCACTCTGTGGTTCCGCACATACGCACACATACACATACACACATACACATACGCAC”, the binding signal was 11.4 log fluorescence intensity.
Turning to “GCGCACATTTCCCGTGAATCATACACGCACACATACACATACACACATACACATACGCAC”, the binding signal was 11 log fluorescence intensity.
With “GCATACGGCGGACGTCAGCCACATACGCACACATACACATACACACATACACATACGCAC” the figure was 11 log fluorescence intensity; with “CGCGCACTCTGTGGTTACGCACATACGCACACATACACATACACACATACACATACGCAC”, 11.7 log fluorescence intensity.
For the sequence “CGCGCACTCTGTGGTTGCTCACATACGCACACATACACATACACACATACACATACGCAC”, the binding signal is 11.4 log fluorescence intensity.
As for “GCGCACAGTTCCCGTAAATCATACACGCACACATACACATACACACATACACATACGCAC”, the binding signal was 10.9 log fluorescence intensity.
Regarding “CGCGCACTCTGTGGTTGCCCACATACGCACACATACACATACACACATACACATACGCAC”, the binding signal is 11.3 log fluorescence intensity.
In the case of “GCATACGGCTGTCGTCAGCCACATACGCACACATACACATACACACATACACATACGCAC”, the binding signal was 10.9 log fluorescence intensity.
Take “CGCGCACTCTGTGGTCGCGCACATACGCACACATACACATACACACATACACATACGCAC”: the binding signal was 11.3 log fluorescence intensity.
Turning to “GCGCACATTTTCCGTAAATCATACACGCACACATACACATACACACATACACATACGCAC”, the binding signal is 11.1 log fluorescence intensity.
“CGCGCGCTCTGTGGTTGCGCACATACGCACACATACACATACACACATACACATACGCAC”: the binding signal was 11.2 log fluorescence intensity.
As to “GCGCACCTTTCCCGTAAATCATACACGCACACATACACATACACACATACACATACGCAC”, the binding signal was 10.9 log fluorescence intensity.
For “CGCGCACTCTGTGGTTGCGCACATACGCACACATACACATACACACATACACATACGCAC”, the binding signal is 11.7 log fluorescence intensity.
